Assay results published in PubChem BioAssay.
Active and inactive are the calls of the source. The rule behind the calls is not given here.

Target: Pantothenate synthetase (Mycobacterium tuberculosis (strain ATCC 25618 / H37Rv)) (UniProt P9WIL5)
Experiment: Coupled enzyme confirmation of inhibitors against recombinant Mtb PanC (AID 375);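 note: 0% = full reaction with vehicle and 100% = no enzyme background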
Conditions: coupled enzyme assay; at 10 µM, hits give high values

Sequence of Pantothenate synthetase (Mycobacterium tuberculosis (strain ATCC 25618 / H37Rv)) (P9WIL5 whole entry, looked up): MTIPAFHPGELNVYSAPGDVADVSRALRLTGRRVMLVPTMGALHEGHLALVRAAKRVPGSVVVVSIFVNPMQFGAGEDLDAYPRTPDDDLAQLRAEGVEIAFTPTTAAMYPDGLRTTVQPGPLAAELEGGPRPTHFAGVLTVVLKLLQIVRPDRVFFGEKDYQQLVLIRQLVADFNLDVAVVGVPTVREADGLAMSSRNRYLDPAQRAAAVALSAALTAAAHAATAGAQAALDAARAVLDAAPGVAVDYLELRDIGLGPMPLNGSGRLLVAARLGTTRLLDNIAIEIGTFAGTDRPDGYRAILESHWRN

SMILES | inhibition
CCN(CC)C(=O)C1CCCN(Cc2ccc(N(C)C)cc2)C1 (stereo not given) | 1% (inactive)
COc1cc(Cn2c(-c3nonc3N)nc3ccccc32)ccc1C | 0% (inactive)
CN(C)C(=O)Oc1ccc[n+](C)c1 | 4% (inactive)
CCOc1ccccc1C(=O)Nc1nnc(CC)s1 | 0% (inactive)
OCCNCCCCOc1ccccc1F | 0% (inactive)
CN(C=C1C(=O)CC(C)(C)CC1=O)CCN1CCNCC1 | 1% (inactive)
Cc1nc(NC2=NCN(CCCN3CCOCC3)CN2)nc2c(C)cccc12 | 0% (inactive)
O=C(O)CCNc1ccc2c(c1)OCCO2 | 0% (inactive)
CS(=O)(=O)Nc1ccc([N+](=O)[O-])cc1Oc1ccccc1 | 0% (inactive)
COc1ccccc1NC(=O)N(Cc1ccco1)Cc1cc2c(C)ccc(C)c2[nH]c1=O | 0% (inactive)
Cc1ccc(CNC(=O)C2CCN(S(=O)(=O)c3c(C)noc3C)CC2)cc1 | 3% (inactive)
O=C(Nc1ccccc1N1CCCCC1)c1ncoc1-c1ccc(F)cc1 | 1% (inactive)
CCOC(=O)Cc1csc(NC(=O)CN(C)S(=O)(=O)c2ccc3c(c2)CCC(=O)N3)n1 | 0% (inactive)
c1ccc(Cc2ccc(OCCn3cncn3)cc2)cc1 | 0% (inactive)
Cc1cc(C(=O)COC(=O)C2COc3ccccc3O2)c(C)n1CC1CCCO1 (stereo not given) | 0% (inactive)
O=C(Nc1nccs1)c1ccc(Cl)c(S(=O)(=O)N2CCCCC2)c1 | 0% (inactive)
O=C(c1ncn[nH]1)N1CCN(c2nc(-c3ccccc3)cs2)CC1 | 5% (inactive)
COc1ccc(CCN(Cc2cc3cccc(C)c3[nH]c2=O)C(=O)N2CCCC2)cc1OC | 0% (inactive)
Cc1cc(C)c(-c2cc(C(=O)Nc3c(C)n(C)n(-c4ccccc4)c3=O)[nH]n2)c(O)c1 | 0% (inactive)
COC(=O)c1cn(NC(=O)C2CCCO2)c(=O)c2ccccc12 (stereo not given) | 0% (inactive)

SMILES | inhibition
O=C(CN1C(=O)c2cccc3cccc1c23)Nc1ccccc1C(=O)NCc1ccco1 | 0% (inactive)
COc1ccc(NC(=O)N2CCN(c3nc(-c4cccc(OC)c4)cs3)CC2)cc1 | 0% (inactive)
Cn1c(Cc2csc(N)n2)nnc1SCC(=O)NCc1ccccc1 | 3% (inactive)
CCc1ccc2nc(NC(=O)CSCc3c(C)noc3C)sc2c1 | 6% (inactive)
OCCNc1ncnc2c1c(-c1ccccc1)c(-c1ccccc1)n2Cc1ccco1 | 1% (inactive)
CCn1c(C(Cc2ccccc2)NC(=O)COC)nc2ccccc21 (stereo not given) | 0% (inactive)
O=C(NCc1cccs1)C1CC(=O)N(C2CCCC2)C1 (stereo not given) | 2% (inactive)
CC1(C)CC(=O)C(C=NCc2ccc3c(c2)OCO3)=C(O)C1 | 5% (inactive)
Cc1ccc(SCCNS(=O)(=O)c2ccc(F)cc2)cc1 | 1% (inactive)
CCCCN1CN(S(=O)(=O)c2cccs2)c2nc3ccccc3nc21 | 0% (inactive)
Cc1ccccc1NC(=O)CSc1nnc(Cc2cccn2C)n1-c1ccc(F)cc1 | 0% (inactive)
COc1ccc(CCNc2nc(N3CCOCC3)nc(N3CCOCC3)n2)cc1OC | 0% (inactive)
CC(C)(C)SCCNC(=O)CSc1ccccc1 | 7% (inactive)
CN1C(=O)C(O)(CC(=O)c2ccc(F)cc2)c2cc(Br)ccc21 (stereo not given) | 0% (inactive)
Fc1ccccc1Cn1nnc2c(-n3ccnc3)ncnc21 | 0% (inactive)
O=C(Cn1cnc2c(nnn2Cc2ccccc2)c1=O)c1ccc(Cl)cc1 | 5% (inactive)
Cc1cc(C(=O)NCCCc2ccccc2)no1 | 10% (inactive)
Cc1ccc(NC(=O)CSc2nnc(CSc3nc(C)cc(C)n3)n2Cc2ccco2)c(C)c1 | 0% (inactive)
CCOC(=O)N1CCN(C(=O)c2ccc3c(=O)n(Cc4ccc(OC)cc4)c(=S)[nH]c3c2)CC1 | 4% (inactive)
Cc1nn(Cc2ccc(C(=O)NC3CCCCC3)o2)c(C)c1Br | 2% (inactive)
